Source: PubChem BioAssay (several laboratories)
H9c2 protect: myocardial damage modulation in H9c2 cells; H9c2 cardiomyocytes, H2O2 injury protection, ATPLite, 2 h; protection from H2O2 cell death, % at 20 µM; 0.63% of 360,000 active; AID 588492;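 active = compounds giving at least 50% protection of heart cells from peroxide-induced death in the single-dose screen, raw or plate-pattern-corrected value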
MIN6 prolif: inducers of beta-cell replication in MIN6 cells; MIN6 cells proliferation, ATPlite luminescence, 48 h; cells starved in 0.2% serum; 100% = growth in 10% serum; proliferation, % at 10 µM; 0.29% of 330,000 active;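 active = compounds whose signal lies at least 3.5 SD above the mean of all wells on their plate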
ABCB6 inh MLPCN: inhibitors of human ABC transporter ABCB6 | fluorescence ratio to DMSO, % at 10 µM | AID 602162 | 0.19% of 360,000 active | K562-ABCB6 porphyrin accumulation, flow cytometry, 1 h; stronger effect = lower value | Q9NP58;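 active = fluorescence ratio to DMSO below 75%, the collection mean minus 3 SD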;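 note: signal is porphyrin accumulated inside mitochondria; lower ratio means ABCB6 inhibition with less porphyrin fluorescence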
Target sequence (Q9NP58 whole entry, looked up): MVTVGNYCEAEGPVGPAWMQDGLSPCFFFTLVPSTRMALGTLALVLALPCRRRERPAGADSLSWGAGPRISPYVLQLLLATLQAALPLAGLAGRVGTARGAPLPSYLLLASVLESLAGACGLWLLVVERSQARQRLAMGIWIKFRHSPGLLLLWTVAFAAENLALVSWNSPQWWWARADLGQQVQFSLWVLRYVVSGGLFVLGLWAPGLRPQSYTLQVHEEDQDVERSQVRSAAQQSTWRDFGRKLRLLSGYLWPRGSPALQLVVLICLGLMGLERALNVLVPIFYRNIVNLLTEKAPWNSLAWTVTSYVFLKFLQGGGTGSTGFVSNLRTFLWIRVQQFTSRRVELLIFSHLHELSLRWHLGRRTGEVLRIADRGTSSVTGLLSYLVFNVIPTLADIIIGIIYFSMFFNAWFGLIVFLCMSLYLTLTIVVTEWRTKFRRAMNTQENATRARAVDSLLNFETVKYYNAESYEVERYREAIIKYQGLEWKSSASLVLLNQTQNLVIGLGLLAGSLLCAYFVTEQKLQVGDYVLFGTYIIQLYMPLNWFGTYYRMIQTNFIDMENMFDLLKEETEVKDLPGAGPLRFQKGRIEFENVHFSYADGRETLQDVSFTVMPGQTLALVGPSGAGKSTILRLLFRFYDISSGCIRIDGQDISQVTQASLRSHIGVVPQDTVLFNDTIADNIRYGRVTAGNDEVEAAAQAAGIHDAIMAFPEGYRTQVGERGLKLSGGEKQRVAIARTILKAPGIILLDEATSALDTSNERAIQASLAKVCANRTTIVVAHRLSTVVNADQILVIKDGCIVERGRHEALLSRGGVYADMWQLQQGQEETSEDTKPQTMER
iPSC survival up: increases survival of single human iPS cells; hiPSC single-cell survival, ATPlite luminescence; 100% = ROCK inhibitor wells, 0% = DMSO; survival enhancement, % at 20 µM; 0.044% of 360,000 active; AID 602274; in the data active = survival enhancement above about 18%;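 note: cells exposed to compounds for 16 hours before the ATP read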
Myeloid diff 2: compounds promoting myeloid differentiation; ER-HoxA9 myeloid progenitors, lysozyme-GFP differentiation, flow cytometry; calls only at 10 µM; AID 624256; 1% of 360,000 active;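 active = normalized GFP-positive differentiation at or above the plate's own cutoff, the solvent-only control mean plus 3 SD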;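 note: cells exposed to compound for four days before flow analysis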
Myeloid diff: promotes myeloid progenitor differentiation; AID 651706; calls only; shares compounds with Myeloid diff 2; 2% of 2,300 active; ER-HoxA9 myeloid progenitors, GFP/Mac1 double-positive flow;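 active = share of green or green-and-red cells above 9 and 9% in run 1 or 4 and 3% in run 2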
GFP autofluor: compound fluorescence in myeloid differentiation counter-screen; shares compounds with Myeloid diff 2; ER-HoxA9 myeloid progenitors, no estrogen, GFP autofluorescence flow cytometry; vehicle wells 0%, positive control 100%; fluorescence response, % (test concentration not listed); 7.4% of 2,300 active; AID 651707;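 active = over 5% cells positive for green fluorescent reporter, or over 2% positive for both it and APC stain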
Each line names hits and unclear results; the compound was inactive in the other large screens (follow-up assays come after a bar, where shown). Rows were chosen to be rich in hits. Some 2.2% of all compounds tested hit in one or more screens of this group.

O=C(N/N=C/c1ccc([N+](=O)[O-])o1)C1CCCC1	none (no result: Myeloid diff 2)
COc1ccc(NC(=O)CC2C(=O)N(c3ccccc3)C(=O)N2CCc2cccs2)cc1 (configuration not stated)	none
N/C(=N\OC(=O)Cc1ccccc1)c1ccncc1	none
Cc1ccccc1Cc1c(C)nc2ncnn2c1C	none
Cc1cc(C)c(C)c(S(=O)(=O)Nc2ccccc2C(=O)NCCCn2ccnc2)c1C	none (no result: MIN6 prolif)
CCO[C@H]1OC(C(=O)O)=C[C@@H](c2ccccc2)[C@@H]1CCCO	none | Myeloid diff inactive | GFP autofluor inactive
COc1ccc(S(=O)(=O)N2C3CCC2CC(NC(=O)C2CC2)C3)cc1 (configuration not stated)	none | Myeloid diff inactive | GFP autofluor inactive
Cc1cccc(C(=O)N/N=C/c2ccc(OC3CSC3)cc2)c1	none | Myeloid diff inactive | GFP autofluor inactive
CCC(C)/C(C)=N/NC(=O)c1ccc(CSc2nc3ccccc3s2)cc1 (configuration not stated)	none | Myeloid diff inactive | GFP autofluor 6.1
N#Cc1ccsc1NC(=O)C1CC(=O)N(Cc2ccccc2)C1 (configuration not stated)	none | Myeloid diff inactive | GFP autofluor inactive
CN(C)Cc1cc(C(C)(C)C)cc(C(C)(C)C)c1O	none
Cc1cc(C)n(-c2nnc3n2N=C(c2c[nH]c4ccccc24)CS3)n1	none | Myeloid diff inactive | GFP autofluor inactive
CC(C)(C)OC(=O)N1CCCC1C(=O)O (configuration not stated)	none
CC[C@@]1(C(=O)OC)N[C@H](CN(C)S(=O)(=O)c2ccc(-c3ccccc3)cc2)[C@@H]2C(=O)N(C)C(=O)[C@@H]21	none | Myeloid diff inactive | GFP autofluor inactive
CCOC(=O)c1ccc(N2C(=O)CC(N(C)CCc3ccc(OC)c(OC)c3)C2=O)cc1 (configuration not stated)	none | Myeloid diff inactive | GFP autofluor inactive
COc1cccc(C2C(C(=O)Nc3ccccc3)=C(C)N=c3s/c(=C/c4ccc(OCC(=O)O)cc4)c(=O)n32)c1 (configuration not stated)	none
O=S(=O)(c1ccc2ccccc2c1)N1CCN(c2ccc(O)cc2)CC1	Myeloid diff 2 active | Myeloid diff inactive | GFP autofluor inactive
O=C(O)c1ccc(CSc2nnnn2-c2ccc(F)cc2)cc1	none
Brc1ccccc1OCCCN1CCCCCC1	none
CCN(CC(=O)NCc1ccc(Cl)cc1)C(=O)CCC(=O)c1ccc(F)cc1	Myeloid diff 2 active | Myeloid diff inactive | GFP autofluor inactive
CCOc1ccc(S(=O)(=O)Nc2cccc(C(=O)NCCCN3CCCC3=O)c2)cc1	none | Myeloid diff inactive | GFP autofluor inactive
C=CCOC(=O)c1[nH]c2c(c1C)C(=O)CC(c1cc(OC)c(OC)c(OC)c1)C2 (configuration not stated)	none
COCCNS(=O)(=O)c1ccc2c(c1)n(C)c(=O)n2C	none
COc1ccc(/C=C/C(=O)Nc2cc(S(=O)(=O)N3CCCCC3)ccc2N2CCCCC2)cc1OC	none
COc1ccc(C(=O)O)cc1S(=O)(=O)N1CCN(Cc2ccc3c(c2)OCO3)CC1	none | Myeloid diff inactive | GFP autofluor inactive
COc1ccccc1-c1ccc2c(c1)O[C@@H](CN(C)C(=O)Nc1cccc(F)c1)[C@H](C)CN([C@H](C)CO)S2(=O)=O	none (no result: MIN6 prolif) | Myeloid diff inactive | GFP autofluor inactive
CCOC(=O)C1(C(F)(F)F)N=C(C(F)(F)F)Nc2ccccc21 (configuration not stated)	none
COc1ccc(S(=O)(=O)N2CCN(CCOc3ccccc3Cl)CC2)cc1OC	none | Myeloid diff inactive | GFP autofluor inactive
Cc1ccc(-c2noc(CCC(=O)NCCc3ccccc3Cl)n2)cc1	none
O=C(CNC(=O)c1ccc(Br)o1)Nc1ccc(N2CCCCCC2)cc1	Myeloid diff 2 active | Myeloid diff inactive | GFP autofluor inactive
COc1ccc(CC(N)c2csc(NC(=O)c3cc(C(C)(C)C)nn3Cc3ccccc3)n2)cc1 (configuration not stated)	Myeloid diff 2 active (no result: MIN6 prolif) | Myeloid diff inactive | GFP autofluor inactive
C[C@H](CO)N1C[C@H](C)[C@H](CN(C)Cc2ccncc2)Oc2cc(-c3ccccc3F)ccc2S1(=O)=O	none (no result: MIN6 prolif) | Myeloid diff inactive | GFP autofluor inactive
